This test is described as follows: qHTS Assay for Rab9 Promoter Activators: Hit Validation Using Renilla Luciferase Read-Out. In outline:
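Hit validation in Huh7 NPC promoter-luciferase reporter line: compound treatment 24 h at 37 deg C, then luminescence measured after 10 min room-temperature incubation with […] reagent.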

Records with an inconclusive call do not appear. Where a call stands in place of a potency, no number is given. Activity calls are given as the source filed them. The call rests on the fitted dose curve; in most records, active means well fitted curve in the direction sought with a large enough effect; inconclusive means small, poorly fitted or top-dose-only effect, or another doubt; inactive means no such curve, though single readings can be large or run the other way.
Potency means the concentration at half of the fitted maximal effect.

With `CCC(=O)Nc1cc(-c2cc3ccccc3oc2=O)ccc1OC`, the Potency result was “inactive”. In the case of `O=C(COC(=O)c1ccc(-c2nnc(-c3ccccc3)o2)cc1)c1ccccc1` it was “inactive”; in that of `Cc1ccc2nc(NC(=O)CCn3cccc3)sc2c1`, “inactive”; in that of `CC1CCCN(C(=S)Nc2ccc(Nc3ccccc3)cc2)C1` (centres undefined), “inactive”. In the case of `CCOc1cc(C(=O)N=c2sccn2C)ccc1OC(F)F` it was “inactive”. In the case of `O=C(CCCN1C(=O)C(c2ccccc2)Oc2cccnc21)Nc1ccccc1Cl` (centres undefined) it was “inactive”; in that of `O=C(CSc1nnc(-c2ccccn2)o1)Nc1ccccc1F`, “inactive”; in that of `COC(=O)c1cn(NC(=O)C2CCCCC2)c(=O)c2ccccc12`, “inactive”.

`CC(=O)NC(=S)Nc1ccc2oc(-c3cc(F)c(F)cc3Cl)nc2c1`: the Potency result is “inactive”. The entry for `CCOc1ccc(CNC(=O)C2CCCN(S(C)(=O)=O)C2)cc1OC` (centres undefined) is “inactive”; for `CC(C)(C)C(=O)N/C(N)=N/c1nc2ccccc2o1` it is “inactive”. For the compound `O=C(NC1CCCC1)C(c1ccc(F)cc1)N(C(=O)c1csnn1)c1ccccc1` (centres undefined), the Potency result was “inactive”. As to `CC1CN(C(=O)c2ccncc2)CC(C)O1` (centres undefined), the Potency result was “inactive”. In the case of `COc1ccc(-c2noc(N3CCCC(C(=O)Nc4ccccc4F)C3)n2)cc1` (centres undefined) it was “inactive”; in that of `COc1ccc(NC(=O)Nc2ccc(Cc3ccncc3)cc2)cc1OC`, “inactive”. The entry for `O=C(CSc1nnc(-c2ccc([N+](=O)[O-])cc2)o1)Nc1ccccn1` is “inactive”. For `O=C(C[N+]1(CC#Cc2ccccc2)CCCCC1)c1ccccc1`, the Potency result was “inactive”. The figure for `CC(=O)c1c(C)[nH]c(C(=O)Nc2cccc(S(=O)(=O)N(C)C)c2)c1C` is 26 µM (active); for `Cc1noc(/C=C/N(C)C)c1S(=O)(=O)N1CCCC(C(=O)N2CCCCC2)C1` (centres undefined) it is “inactive”. In the case of `CCOC(=O)c1ccc(-c2nnc(-c3ccc(Cl)cc3Cl)o2)cc1` it was “inactive”; in that of `O=C(NCCSCc1c(F)cccc1Cl)c1ccc(CN2CCOCC2)cc1`, “inactive”; in that of `COC(=O)c1ccccc1S(=O)(=O)NNC(=O)Nc1ccccc1`, “inactive”. In the case of `CCOC(=O)c1ccc(NC(=O)Oc2cc(C)c(Cl)cc2C(C)C)cc1` it was “inactive”; in that of `O=C(NCCc1ccccc1)c1cc2ncc(Br)cn2n1`, “inactive”; in that of `COc1ccc(NC(=O)CSc2ccc([N+](=O)[O-])cc2)cc1S(=O)(=O)N1CCOCC1`, “inactive”.

As to `COc1ccc(-c2cc(C(=O)Nc3ccccc3F)on2)cc1`, the Potency entry is “inactive”. In the case of `CCCCc1cc(=O)oc2cc(OCC(=O)N3CCOCC3)ccc12` it was “inactive”; in that of `Cc1nc(SCC(=O)NC(=O)NC(C)(C)C)nc(C)c1C`, “inactive”. The entry for `CCCNC(=O)C1CCN(S(=O)(=O)c2ccc3[nH]c(=O)ccc3c2)CC1` is “inactive”. The entry for `CCOC(=O)c1csc(COc2ccc(OC)cc2)n1` is “inactive”. Consider `COCCSc1ncnc2c1oc1nc3c(cc12)COC(C)(C)C3`, for which the Potency result is “inactive”. In the case of `CCCOP(=O)(c1ccc(N(C)C)cc1)C(O)c1cccnc1` (centres undefined) it was “inactive”; in that of `CC1(C)CC(=O)c2c(O)c(-c3ccccc3)c(=O)n(-c3ccccc3)c2C1`, “inactive”. In the case of `O=C(CCS(=O)(=O)c1ccccc1)Nc1ccc(-c2nc3ccccc3s2)cc1` it was “inactive”; in that of `Cc1ccc(N=Cc2sc(O)c3ccccc23)c(C)c1`, “inactive”; in that of `O=C(CCNC(=O)c1ccc(Br)o1)NCc1ccc(Cl)cc1`, “inactive”. For the compound `Nc1ccc(C(=O)Nc2ccccc2N)cc1`, the Potency is 8.23 µM (active). The entry for `COc1ccc2oc(=O)c(C(=O)NC(C)c3ccccc3)cc2c1` (centres undefined) is “inactive”; for `O=C(N/N=C/c1ccc(-c2ccc(Br)cc2)o1)c1ccc2c(c1)OCO2` it is “inactive”.
